# Reference: PubChem BioAssay (EPA / NIEHS)
# Records with an inconclusive call do not appear. Activity calls are given as the source filed them. The calls were made as follows: active = hit-call score of the fitted dose curve at least 0.9, where 1 is the maximum; inconclusive = response in the unintended direction; inactive = score below 0.9.
# Assay: ACEA_ER_AUC_viability: ACEA Biosciences xCELLigence Real-Time Cell Analysis on Estrogen Receptor Agonism for Viability (AID 2283782);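 also: continuous compound exposure with impedance area under curve over 80 h; hit means loss of impedance signal meaning reduced cell growth or viability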
# Method: ACEA_ER is a cell-based, single-readout assay that uses T47D, a human breast cell line, with measurements taken at 80 hours after chemical dosing in a 96-well plate, although TO2 (mc0.srcf) used a 384-well plate. Differences in plate size can be ignored given data normalization.ACEA_ER_AUC_viability is one of two assay component(s) measured or calculated from the ACEA_ER assay. It is designed to make measurements of real-time cell-growth kinetics, a form of growth reporter, as detected with electrical impedance signals by Real-Time Cell Electrode Sensor (RT-CES) technology.Data from the assay component ACEA_ER_AUC_viability was analyzed in the positive analysis fitting direction relative to DMSO as the negative control and baseline of activity. Using a type of growth reporter, loss-of-signal activity can be used to understand changes in the viability. Furthermore, this assay endpoint can be referred to as a secondary readout, because this assay has produced multiple assay endpoints where this one serves a viability function. To generalize the intended target to other relatable targets, this assay endpoint is annotated to the cell cycle intended target family, where the subfamily is cytotoxicity.
# The xCELLigence system Multi-E-Plate stations were used to measure the time-dependent response to chemicals. Each compound was tested in an eight-point, 1:4 serial dilution series starting at a maximum final concentration of 100 uM. A maximum starting concentration of 0.5% DMSO was present in the 100 uM chemical samples and was diluted along with the test article dilution series. The screen was performed in biological duplicate using two separate, 96-well, E-Plates 96 for each dilution series (n = 2). Positive controls (MG132 and E2) and a negative control (assay media) were tested in quadruplicate on each testing plate. Then, 0.5% and 0.125% DMSO were tested in duplicates in each plate to serve as solvent controls for the 2 highest concentrations of testing compounds: 100 uM and 25 uM. Reference compounds were tested with 8 concentrations with 1:5 serial dilutions. All screening was carried out by ACEA Biosciences, Inc. (San Diego, CA). T-47D cells purchased from ATCC were maintained in RPMI1640 media supplemented with 10% characterized fetal bovine serum (FBS). Before screening, T-47D cells were preconditioned in assay medium: phenol red-free RPMI1640 supplemented with 10% charcoal-stripped FBS. Cells were then detached and seeded in E-Plates 96 in assay medium. After overnight monitoring of growth once every hour, compounds were added to […] cells and remained in the medium until the end of the experiment. Cellular responses were then recorded once every 5 min for the first 5 h, and once every hour for an additional 100 h.
SMILES,outcome,AC50
CN1C(=O)c2ccccc2C1=O,inactive,
CCCCCCCCCCCCN1CCCCCC1=O,,31.3 µM (active)
CCOc1ccc(N=Nc2ccc(C=Cc3ccc(N=Nc4ccc(OCC)cc4)cc3S(=O)(=O)O)c(S(=O)(=O)O)c2)cc1,inactive,
CCOc1ccccc1O,inactive,
CC(=O)O[C@H]1C[C@@H]2CC[C@@]1(C)C2(C)C,inactive,
N#Cc1cscn1,inactive,
CCOCCOCCOCC,inactive,
CC=Cc1ccc(OC)c(OC)c1,inactive,
CC1(C)C2=CCCC(C)(C)[C@]23CC[C@H]1C3,,78.4 µM (active)
O=CCc1ccccc1,,78.6 µM (active)
CCCCC(CC)COC(=O)c1ccc(O)cc1 (stereo not given),,22.4 µM (active)
CCCCCCCCCCCCCC(=O)OCC(O)CO (stereo not given),,81.6 µM (active)
CCCCOCC,inactive,
C[C@H]1O[C@@H](O[C@H]2[C@@H](O)C[C@H](O[C@H]3[C@@H](O)C[C@H](O[C@H]4CC[C@@]5(C)[C@H](CC[C@@H]6[C@@H]5C[C@@H](O)[C@]5(C)[C@@H](C7=CC(=O)OC7)CC[C@]65O)C4)O[C@@H]3C)O[C@@H]2C)C[C@H](O)[C@@H]1O,,0.0803 µM (active)
O=C(Nc1ccc2c(O)c(N=Nc3ccc(N=Nc4ccc(S(=O)(=O)O)cc4)cc3)c(S(=O)(=O)O)cc2c1)c1ccccc1,inactive,
COc1ccc(COC(C)=O)cc1,inactive,
CCCCCC(=O)CC,inactive,
Nc1ccc(NCCO)c([N+](=O)[O-])c1,inactive,
C1=CC2C3C=CC(C3)C2C1 (stereo not given),inactive,
Nc1ccc(N)c2c1C(=O)c1ccccc1C2=O,inactive,

SMILES,outcome,AC50
C=C[Si]1(C)O[Si](C)(C=C)O[Si](C)(C=C)O[Si](C)(C=C)O1 (stereo not given),,88 µM (active)
COc1ccc(CCC(C)=O)cc1,inactive,
CCOC(=O)c1ccc(N)cc1,inactive,
O=[N+]([O-])c1ccc(O)cc1C(F)(F)F,,86.6 µM (active)
O=C(CS)OCCOC(=O)CS,,82.2 µM (active)
CCCC[O][Al]([O]CCCC)[O]CCCC,,59.3 µM (active)
CCCCCCCC/C=C\CCCCCCCC(=O)OCC,inactive,
O=C(O)CCCCCCCCCCCC(=O)O,,50 µM (active)
CCCN(CCC)S(=O)(=O)c1ccc(C(=O)O)cc1,inactive,
CCc1ncc(C)[nH]1,inactive,
Oc1c(Cl)cc(Cl)c(Cl)c1Cc1c(O)c(Cl)cc(Cl)c1Cl,,5.27 µM (active)
CN(C)c1ccncc1,,32.7 µM (active)
[O-]n1ccccc1=S.[O-]n1ccccc1=S.[Zn+2],,2.84 µM (active)
O=C(c1ccccc1)C(O)c1ccccc1 (stereo not given),inactive,
CCC1CCCCC1,,75.8 µM (active)
CCCOCCO,inactive,
CCCCCCCCc1ccc(S(=O)(=O)O)cc1,inactive,
COC(=O)c1ccc([N+](=O)[O-])cc1,,80.2 µM (active)
COCCOC(=O)c1ccccc1C(=O)OCCOC,inactive,
CCCCCCC(CO)CCCC (stereo not given),,76.9 µM (active)
